Experimental data as given in PubChem BioAssay (NCI).
About 79,000 compounds went through this panel and 15% of them were active in at least one assay; those are over-represented in the sample as a whole. Active and inactive are the calls of the source. No stated cut-off is given here; in the data, active means growth inhibition above about 70%; inactive means the rest.

Key:
[1] = NCI Yeast Anticancer Drug Screen. Data for the rad50EPP+ strain (AID 151);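 further: 0% = growth of vehicle-treated control cultures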; conditions: S. cerevisiae rad50 mutant strain, active compounds read high
Outline: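 Compounds were applied to the rad50EPP+ yeast strain, which bears a defined DNA repair alteration, and growth inhibition was determined relative to vehicle-treated cultures.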

[2] = NCI Yeast Anticancer Drug Screen. Data for the mgt1 strain (AID 153); conditions: S. cerevisiae mgt1 mutant growth inhibition, active compounds read high
Outline: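 Strain: mgt1 yeast, one of a set carrying defined DNA damage repair or cell cycle control alterations. Compound-treated growth compared with vehicle.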

[3] = NCI Yeast Anticancer Drug Screen. Data for the rad50 strain (AID 155);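 further: 0% = growth of vehicle-only cultures of the same strain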; conditions: S. cerevisiae rad50 strain growth inhibition, active compounds read high
Outline: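 DNA repair mutant yeast, compound exposure, growth read-out; inhibition is taken relative to vehicle.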

[4] = NCI Yeast Anticancer Drug Screen. Data for the mec2-1 strain (AID 157); conditions: S. cerevisiae mec2-1 strain, active compounds read high
Outline: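 Strain: mec2-1 (DNA repair/cell cycle alteration). Compound exposure, then growth measured; inhibition expressed relative to vehicle.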

[5] = NCI Yeast Anticancer Drug Screen. Data for the rad14 strain (AID 159);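 further: 0% = growth of vehicle-treated control cultures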; conditions: S. cerevisiae rad14 strain growth inhibition, active compounds read high
Outline: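 DNA repair-defective yeast, compound-exposed; % growth inhibition derived by comparison with vehicle-treated controls.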

[6] = NCI Yeast Anticancer Drug Screen. Data for the sgs1 mgt1 strain (AID 161);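 further: 0% = growth of cultures given vehicle only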; conditions: S. cerevisiae sgs1 mgt1 strain, active compounds read high
Outline: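 Inhibition of yeast growth, normalised to vehicle-treated controls, is reported for a strain bearing genetic alterations in DNA damage repair.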

[7] = NCI Yeast Anticancer Drug Screen. Data for the CLN2oe strain (AID 163);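 further: 0% = growth of vehicle-only control cultures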; conditions: S. cerevisiae CLN2oe strain, active compounds read high
Outline: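 Growth of a genetically modified yeast strain is measured after compound exposure and compared with cultures given vehicle alone.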

[8] = NCI Yeast Anticancer Drug Screen. Data for the cln2 rad14 strain (AID 165);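 further: 0% = growth equal to vehicle treated cultures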; conditions: S. cerevisiae cln2 rad14 strain, active compounds read high
Outline: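 Compounds are applied to the cln2 rad14 yeast strain, and growth is then compared with that of vehicle-treated cultures to give inhibition.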

[9] = NCI Yeast Anticancer Drug Screen. Data for the bub3 strain (AID 167); conditions: S. cerevisiae bub3 mutant strain, active compounds read high
Outline: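 In this screen, a yeast mutant lacking normal mitotic checkpoint function is challenged with compound. Relative growth versus vehicle gives the inhibition value.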

[10] = NCI Yeast Anticancer Drug Screen. Data for the wt2 strain (AID 169);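 further: 0% = growth of vehicle-treated yeast cultures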; conditions: S. cerevisiae wt2 strain growth inhibition, active compounds read high
Outline: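 This strain belongs to a panel of yeast strains with defined genetic alterations in DNA damage repair or cell cycle control. Compounds are applied, and growth inhibition is measured against vehicle-treated cultures.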

[11] = NCI Yeast Anticancer Drug Screen. Data for the mlh1 strain (AID 171);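 further: 0% = growth of vehicle-treated control cultures of the same strain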; conditions: S. cerevisiae mlh1 strain growth inhibition, active compounds read high
Outline: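 Growth of the mutant yeast strain after compound exposure, expressed as inhibition relative to vehicle-only controls.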

[12] = NCI Yeast Anticancer Drug Screen. Data for the sgs1 strain (AID 173);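 further: 0% = growth of vehicle-only control cultures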; conditions: S. cerevisiae sgs1 mutant, active compounds read high
Outline: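 Growth of a yeast strain bearing a defined genetic alteration is measured after compound treatment. Inhibition is expressed relative to vehicle-only controls.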

[13] = NCI Yeast Anticancer Drug Screen. Data for the mlh1 rad18 strain (AID 175); conditions: S. cerevisiae mlh1 rad18 strain growth inhibition, active compounds read high
Outline: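 Read-out is yeast growth inhibition, calculated against vehicle-only controls. The compound was applied to a strain engineered with DNA damage repair alterations.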

[14] = NCI Yeast Anticancer Drug Screen. Data for the rad18 strain (AID 177); conditions: S. cerevisiae rad18 mutant growth inhibition, active compounds read high
Outline: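 Growth of the mutant yeast strain after compound exposure, normalised to vehicle-only cultures.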

[15] = at 5.0 µM (retest, dose inferred, filed as 0.5)
[16] = at 50.0 µM (retest, dose inferred, filed as 5.0)

Measured: growth inhibition

CCCCCCC(CCl)c1sc(-c2csc(CCNC(=O)OC(C)(C)C)n2)nc1C(=O)OC (stereo not drawn)
inactive: [1]; at 1.2 µM -1% | [1]; at 3.7 µM 1% | [1]; at 11.0 µM 2% | [1]; at 33.0 µM 4% | [1]; at 100.0 µM 19% | [2]; at 1.2 µM -1% | [2]; at 3.7 µM -3% | [2]; at 11.0 µM -6% | [2]; at 33.0 µM 2% | [3]; at 1.2 µM -1% | [3]; at 3.7 µM 1% | [3]; [15] -23% | [3]; at 11.0 µM 5% | [3]; at 33.0 µM 24% | [3]; [16] 11% | [3]; at 50.0 µM -2.85% | [4]; at 1.2 µM 0% | [4]; at 3.7 µM -3% | [4]; [15] -11% | [4]; at 11.0 µM 0% | [4]; at 33.0 µM 6% | [4]; [16] 39% | [4]; at 50.0 µM 30.1% | [5]; at 1.2 µM 0% | [5]; at 3.7 µM 1% | [5]; at 11.0 µM 6% | [5]; at 33.0 µM 23% | [6]; [15] 17% | [6]; [16] 27% | [6]; at 50.0 µM -13.5% | [7]; at 1.2 µM -3% | [7]; at 3.7 µM -2% | [7]; at 11.0 µM -9% | [7]; at 33.0 µM -10% | [7]; at 100.0 µM 66% | [8]; [15] 47% | [8]; [16] -2% | [8]; at 50.0 µM -42.5% | [9]; at 1.2 µM -1% | [9]; at 3.7 µM 0% | [9]; [15] -21% | [9]; at 11.0 µM 2% | [9]; at 33.0 µM 8% | [9]; [16] 47% | [9]; at 50.0 µM 9.85% | [10]; at 1.2 µM -3% | [10]; at 3.7 µM -5% | [10]; at 11.0 µM -5% | [10]; at 33.0 µM -6% | [11]; at 1.2 µM -3% | [11]; at 3.7 µM -2% | [11]; at 11.0 µM -4% | [11]; at 33.0 µM -1% | [12]; at 1.2 µM -2% | [12]; at 3.7 µM 0% | [12]; at 11.0 µM 1% | [12]; at 33.0 µM 14% | [13]; [15] -15% | [13]; at 50.0 µM 43.5% | [14]; at 1.2 µM -2% | [14]; at 3.7 µM 2% | [14]; at 11.0 µM 16% | [14]; at 33.0 µM 65%
active: [2]; at 100.0 µM 98% | [3]; at 100.0 µM 97% | [4]; at 100.0 µM 96% | [5]; at 100.0 µM 97% | [9]; at 100.0 µM 94% | [10]; at 100.0 µM 97% | [11]; at 100.0 µM 97% | [12]; at 100.0 µM 97% | [13]; [16] 88% | [14]; at 100.0 µM 96%

COc1ccc2nc3cccc([N+](=O)[O-])c3c(NCCCO)c2c1
inactive: [1]; at 1.2 µM 9% | [1]; at 3.7 µM 35% | [2]; at 1.2 µM 12% | [2]; at 3.7 µM 51% | [7]; at 1.2 µM 6% | [7]; at 3.7 µM 43% | [9]; at 1.2 µM -9% | [9]; at 3.7 µM 14% | [9]; [15] 16% | [10]; at 1.2 µM 6% | [10]; at 3.7 µM 33% | [11]; at 1.2 µM 35%
active: [1]; at 11.0 µM 75% | [1]; at 33.0 µM 94% | [1]; at 100.0 µM 97% | [2]; at 11.0 µM 92% | [2]; at 33.0 µM 96% | [2]; at 100.0 µM 96% | [3]; at 1.2 µM 87% | [3]; at 3.7 µM 93% | [3]; [15] 95% | [3]; at 11.0 µM 95% | [3]; at 33.0 µM 97% | [3]; [16] 98% | [3]; at 50.0 µM 86.8% | [3]; at 100.0 µM 97% | [4]; at 1.2 µM 93% | [4]; at 3.7 µM 96% | [4]; [15] 97% | [4]; at 11.0 µM 98% | [4]; at 33.0 µM 98% | [4]; [16] 99% | [4]; at 50.0 µM 91% | [4]; at 100.0 µM 96% | [5]; at 1.2 µM 97% | [5]; at 3.7 µM 98% | [5]; at 11.0 µM 99% | [5]; at 33.0 µM 99% | [5]; at 100.0 µM 95% | [6]; [15] 95% | [6]; [16] 98% | [6]; at 50.0 µM 82.9% | [7]; at 11.0 µM 88% | [7]; at 33.0 µM 95% | [7]; at 100.0 µM 98% | [8]; [15] 99% | [8]; [16] 99% | [8]; at 50.0 µM 89.4% | [9]; at 11.0 µM 87% | [9]; at 33.0 µM 97% | [9]; [16] 99% | [9]; at 50.0 µM 85.2% | [9]; at 100.0 µM 99% | [10]; at 11.0 µM 88% | [10]; at 33.0 µM 96% | [10]; at 100.0 µM 98% | [11]; at 3.7 µM 80% | [11]; at 11.0 µM 94% | [11]; at 33.0 µM 97% | [11]; at 100.0 µM 97%
